The subject of assay [1] is Klebsiella pneumoniae. As to conditions: Concentration 32 ug.mL-1;; ASSAY_TEST Inhibition of Bacterial Growth; detection method Absorption (OD600); MEDIA CAMHB; plate type 384well; NBS; CORNING #3640; time 18 hr.
Assay [2] concerns Candida albicans. As to conditions: Concentration 32 ug.mL-1; ASSAY_TEST Inhibition of Fungal Growth; detection method Absorption (OD530).
The subject of assay [3] is Cryptococcus neoformans. The settings on record: Concentration 32 ug.mL-1; ASSAY_TEST Inhibition of Fungal Growth; detection method Resazurin; Absorption (OD600-OD570); plate type 384well; NBS; CORNING #3640. (In general: Alamar Blue is a resazurin reagent that responds to reducing activity.)

Molecules are shown by their SMILES. Potency and affinity values are given separately.

As for `Cc1ccc(Nc2cc(C)n3c(=O)n(CCOc4ccc(F)cc4)nc3n2)cc1`, the Inhibition – broadly, the change of the read-out against control, counted positive when it falls – was 19.26% in assay [1], 2.38% in assay [2] and -10.19% in assay [3].

For the compound `O=C(Cn1nc2ccc(C(=O)NCc3ccccc3)cn2c1=O)Nc1ccc2c(c1)OCO2`, the Inhibition was 7.16% in assay [1], 3.87% in assay [2] and -36.87% in assay [3].

Regarding `O=C(CSc1nnc2c(=O)n(-c3ccccc3)ccn12)c1c[nH]c2ccccc12`, the Inhibition is reported as 19.5% in assay [1], 3.09% in assay [2] and -9.19% in assay [3].

For the compound `COCCCNC(=O)CSc1nnc2c(=O)n(Cc3ccccc3)ccn12`, the figures for the Inhibition in assay [1], in assay [2] and in assay [3] were 17%, 2.41% and -23.49%, respectively.

As for `COc1cc(NC(=O)Cn2nc3c(N4CCCC4)nccn3c2=O)cc(OC)c1`, the Inhibition is given as 0.81% in assay [1], -1.46% in assay [2] and -4.76% in assay [3].

`CCc1nnc2c(=O)n(CC(=O)Nc3ccc(NC(C)=O)cc3)c3ccccc3n12`: the Inhibition is reported as 5.97% in assay [1], 5.77% in assay [2] and -14.46% in assay [3].

Regarding `CCOc1ccc(NC(=O)Cn2nc3ccc(-c4ccc(C)c(C)c4)nn3c2=O)cc1`, the results for the Inhibition in assay [1], in assay [2] and in assay [3] were 4.27%, 1.39% and -10.52%, respectively.

As for `COc1cccc(C(=O)CSc2nnc3c(=O)n(-c4ccc(F)cc4)ccn23)c1`, the Inhibition in assay [1] is 7.79%; in assay [2] it was 2.89%; in assay [3], -4.94%.

As to `Cc1ccc(-c2cc3c4nn(CC(=O)Nc5ccc6c(c5)OCO6)c(=O)n4ccn3n2)cc1C`, the Inhibition in assay [1] is on record as 2.27%; in assay [2], 33.95%; in assay [3], -8.66%.

With `Cc1ccccc1Oc1nccn2c(=O)n(CC(=O)Nc3ccc(C(C)C)cc3)nc12`, the Inhibition was 6.08% in assay [1], 37.73% in assay [2] and -9.72% in assay [3].

For the compound `COc1cccc(NC(=O)Cn2nc3c(=O)n(-c4ccc(Br)cc4)ccn3c2=O)c1`, the Inhibition in assay [1] is on record as 6.98%; in assay [2], 1.08%; in assay [3], -6.3%.

Regarding `O=C(Cn1nc2c(N3CCSCC3)nc3ccccc3n2c1=O)NCc1ccccc1`, the Inhibition in assay [1] is recorded as 13.9%; in assay [2] it was 0.65%; in assay [3], -23.77%.

With `O=S(=O)(c1ccc2nncn2c1)N(Cc1ccc(Cl)cc1)c1ccc2c(c1)OCO2`, the Inhibition in assay [1] is 8.29%; in assay [2], 2.29%; in assay [3] it was -11.3%.

On to `COC(=O)c1ccc(CN(c2cccc(F)c2)S(=O)(=O)c2ccc3nncn3c2)o1`, for which the results for the Inhibition in assay [1], in assay [2] and in assay [3] were 8.3%, 2.51% and -7.35%, respectively.

For `N#Cc1ccc(NC(=O)Cn2nc3c(Oc4ccccc4)nccn3c2=O)cc1`, the results for the Inhibition in assay [1], in assay [2] and in assay [3] were 4.51%, 0.35% and -7.22%, respectively.

Take `CCOc1ccc(N(Cc2ccc(F)cc2)S(=O)(=O)c2ccc3nncn3c2)cc1`: the Inhibition is recorded as 4.23% in assay [1], 3.15% in assay [2] and -3.72% in assay [3].

Consider `Cc1ccc(-c2ccc3nn(CC(=O)Nc4c(C)cccc4C)c(=O)n3n2)cc1C`, for which the figures for the Inhibition in assay [1], in assay [2] and in assay [3] were -0.65%, -0.71% and -7.01%, respectively.

Turning to `COc1ccc(-c2cc3c4nn(CC(=O)NCc5ccccc5Cl)c(=O)n4ccn3n2)cc1`, the Inhibition is 14.7% in assay [1], 1.1% in assay [2] and -29.87% in assay [3].

Take `CCC(Sc1nnc2c(=O)n(-c3ccc(F)cc3)ccn12)C(=O)Nc1cc(OC)cc(OC)c1` (centres undefined): the figures for the Inhibition in assay [1], in assay [2] and in assay [3] were 12.14%, -0.61% and -13.06%, respectively.

Take `Cc1nnc2c(=O)n(CC(=O)Nc3ccc(Cl)cc3)c3ccccc3n12`: the Inhibition in assay [1] is given as 4.43%; in assay [2], -0.59%; in assay [3], -11.19%.

As for `O=C(Cn1nc2c(N3CCOCC3)nccn2c1=O)N1CCN(c2ccccc2F)CC1`, the Inhibition in assay [1] is listed as 8.66%; in assay [2] it was 0.78%; in assay [3], -5.23%.

`CCCCn1c(=O)c2sccc2n2c(CCC(=O)Nc3ccc(OC(F)(F)F)cc3)nnc12`: the Inhibition in assay [1] was 7.36%; in assay [2], -0.1%; in assay [3] it was -18.58%.

Take `COc1ccc(-c2cc3c4nnc(CCC(=O)N5CCN(c6ccccc6F)CC5)n4ccn3n2)cc1`: the Inhibition in assay [1] is reported as 15.22%; in assay [2], 2.19%; in assay [3] it was -8.32%.

Consider `COC(=O)c1ccc(NC(=O)Cn2nc3ccc(SCc4ccc(Cl)cc4)nn3c2=O)cc1`, for which the values for the Inhibition in assay [1], in assay [2] and in assay [3] were 3.21%, 46.24% and -5.53%, respectively.

In the case of `CCOC(=O)c1ccc(NC(=O)Cn2nc3ccc(SCc4ccc(Cl)cc4)nn3c2=O)cc1`, the results for the Inhibition in assay [1], in assay [2] and in assay [3] were 5.68%, 34.69% and -19.64%, respectively.

Take `CCCN(C)c1nccn2c(=O)n(CC(=O)Nc3cccc(Cl)c3F)nc12`: the values for the Inhibition in assay [1], in assay [2] and in assay [3] were 7.25%, 0.78% and -6.38%, respectively.

Regarding `COc1ccccc1-n1ccn2c(SCc3ccccc3Cl)nnc2c1=O`, the Inhibition in assay [1] is given as 10.5%; in assay [2], 2.3%; in assay [3], -11.71%.

As for `Cc1nnc2c(S(=O)(=O)N(Cc3ccccc3)c3ccc(C(C)C)cc3)cccn12`, the figures for the Inhibition in assay [1], in assay [2] and in assay [3] were 8.51%, -1.81% and -8.23%, respectively.

Values taken from ChEMBL document CHEMBL4513146, “CO-ADD screening of Karazin Kharkiv National University (Ukraine) compounds”.
